Screening results: PubChem BioAssay, The Scripps Research Institute Molecular Screening Center
Sampled rows, rich in hits. Any-hit rate of the full collection: about 3.4%.
TEAD-YAP inh = TEAD-YAP interaction inhibition. 640,000 compounds, 1.4% hits. HEK-TIYL cells, TEAD-Gal4/YAP UAS-luciferase luminescence. inhibition, % at 9.12 µM; in the data active = inhibition above about 32%;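 also: 0% = median of test compound wells and 100% = reference inhibitor wells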
FBW7 act = activators of human E3 ligase FBW7. normalized activity (activation), % at 26.1 µM. AlphaScreen FBW7–phospho-cyclin E peptide binding, activator screen. 650,000 compounds, 0.13% hits. Q969H0; in the data active = normalized activity above about 1.9%;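 also: purified mutant Fbw7 with reduced substrate affinity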
GPR151 activ = activates the human receptor GPR151. AID 1508602. Q8TDV0. PathHunter beta-arrestin GPR151 cells, luminescence. 650,000 compounds, 1% hits. activation, % at 11.2 µM; in the data active = activation above about 4.9%;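 also: 0% = median of compound wells and 100% = cells with positive control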
Target sequence (Q8TDV0 whole entry, looked up): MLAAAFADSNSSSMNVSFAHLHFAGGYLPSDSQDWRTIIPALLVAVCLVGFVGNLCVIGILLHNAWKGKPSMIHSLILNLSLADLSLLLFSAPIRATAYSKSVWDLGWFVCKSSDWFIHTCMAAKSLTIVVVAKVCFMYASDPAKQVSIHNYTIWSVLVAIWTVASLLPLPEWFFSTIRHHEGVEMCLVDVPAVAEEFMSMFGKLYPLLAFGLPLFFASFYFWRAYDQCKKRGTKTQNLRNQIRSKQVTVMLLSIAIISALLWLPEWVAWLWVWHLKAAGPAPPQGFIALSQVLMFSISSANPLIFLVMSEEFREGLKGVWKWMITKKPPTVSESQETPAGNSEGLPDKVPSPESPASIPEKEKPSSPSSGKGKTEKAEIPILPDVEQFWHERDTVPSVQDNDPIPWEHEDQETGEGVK
MITF primary = blocks human microphthalmia-associated transcription factor | O75030 | AlphaScreen MITF homodimerization, bead proximity signal | inhibition, % at 2.6 µM | 650,000 compounds, 0.91% hits | AID 1259374; in the data active = inhibition above about 50%;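 also: 0% = vehicle wells with protein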
MITF confirm = human MITF inhibition, confirmation | shares compounds with MITF primary | inhibition, % at 2.6 µM | AlphaScreen MITF homodimerization, biotin/His-MITF beads | 4,700 compounds, 16% hits;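 active = inhibition above a cutoff derived from the DMSO control wells, cut at about 28% in these data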;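 also: 0% = MITF dimer wells with DMSO only; inhibitors lower the bead chemiluminescence by keeping MITF from dimerizing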
AS interf ctr = counter-screen: compounds optically interfering with AlphaScreen. shares compounds with MITF primary. LysRS AlphaScreen counterscreen, signal interference, triplicate. inhibition, % at 2.6 µM. 4,700 compounds, 7.6% hits;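 active = inhibition above a cutoff derived from the DMSO control wells, cut at about 30% in these data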
Active calls of the source: *.

For CCOc1cccc(NC(=O)/C(C#N)=C/c2ccccc2)c1 the results were TEAD-YAP inh -13, FBW7 act 0, GPR151 activ 1 and MITF primary 0.
For Cc1ccc(-c2nc3ccccc3o2)cc1NC(=O)c1ccc(F)cc1 the results were TEAD-YAP inh 6, FBW7 act 0, GPR151 activ 0 and MITF primary 0.
For CCCCC/C=C/C=C1/C(=O)C=C[C@@H]1C/C=C\CCCC(=O)NCCCCCNC(=O)CCCCC1SC[C@@H]2NC(=O)N[C@H]12 (some centres undefined) the results were GPR151 activ -1, MITF primary 124*, MITF confirm 124* and AS interf ctr 101*.
Screening COCc1cc(CN2CCN3C(=O)[C@H](Cc4ccc(O)cc4)NC(=O)[C@H]3C2)ccc1OC returned TEAD-YAP inh 3, FBW7 act 1, GPR151 activ 0 and MITF primary 16.
For Fc1ccc(N=c2oc3ccccc3cc2-c2nc3ccccc3[nH]2)cc1 the results were TEAD-YAP inh -40, FBW7 act 0, GPR151 activ -4 and MITF primary 2.
O=C(COc1ccccc1)Nc1ccc(NC(=O)c2cccs2)cc1 was read as TEAD-YAP inh -1, FBW7 act 0, GPR151 activ 1, MITF primary 51*, MITF confirm -16 and AS interf ctr 1.
For COc1ccc(CN=Cc2c(O)n(-c3cccc(OC)c3)c(=O)[nH]c2=O)cc1 the results were TEAD-YAP inh 11, FBW7 act 0, GPR151 activ 1 and MITF primary -3.
For CCCN1CCN(C(=O)c2nn(-c3cc(OC)cc(OC)c3)c(=O)c3ccccc23)CC1 the results were TEAD-YAP inh 15, FBW7 act 0, GPR151 activ -1, MITF primary 65*, MITF confirm -9 and AS interf ctr -3.
O=C(O)c1ccccc1 was read as TEAD-YAP inh -1, FBW7 act 0, GPR151 activ 0 and MITF primary -4.
COc1ccc(OC)c(CN2CCN(Cc3cc(OC)c(OC)cc3[N+](=O)[O-])CC2)c1 was read as TEAD-YAP inh 4, FBW7 act 0, GPR151 activ 0, MITF primary 72*, MITF confirm 11 and AS interf ctr 18.
CCOC(=O)/C=C1\NC(C)(C)CC12C=CC(=O)C=C2 was read as TEAD-YAP inh 6, FBW7 act 0, GPR151 activ 1 and MITF primary -1.
For CC[C@@H]1NC(=O)[C@@H]2C[C@H](NC(=O)Nc3cccc(F)c3)CN2C1=O the results were TEAD-YAP inh 0, FBW7 act 0, GPR151 activ -1 and MITF primary 17.
CC(C)(C)NCCOCCOc1ccccc1-c1ccccc1 was read as TEAD-YAP inh -5, FBW7 act 0, GPR151 activ 1, MITF primary 63*, MITF confirm -2 and AS interf ctr 0.
`COc1cc(CN2CCN(Cc3ccco3)CC2)cc(OC)c1O` gave TEAD-YAP inh 5, FBW7 act 0, GPR151 activ 0, MITF primary 76*, MITF confirm 3 and AS interf ctr 9.
`C1=CC2CC1CC2CN1CCN(CCCc2ccccc2)CC1` (centres undefined) gave TEAD-YAP inh 7, FBW7 act 0, GPR151 activ -3, MITF primary 70*, MITF confirm 8 and AS interf ctr 16.
For Cc1cc(=O)[nH]c(N/N=C/c2c3ccccc3cc3ccccc23)n1 the results were TEAD-YAP inh -1, FBW7 act 0, GPR151 activ -2, MITF primary 51*, MITF confirm 24 and AS interf ctr -4.
`Cc1cc(OCCCN2CCN(C)CC2)ccc1C(C)C` gave TEAD-YAP inh 2, FBW7 act 0, GPR151 activ 2, MITF primary 56*, MITF confirm -3 and AS interf ctr 4.
Screening CC1=C(C(=O)OCCc2ccccc2)C(c2cccc(Cl)c2)NC(=O)N1 (centres undefined) returned TEAD-YAP inh 6, FBW7 act 0, GPR151 activ 1 and MITF primary -3.
`COc1ccc(C(=O)CC(=O)c2ccccc2O)cc1` gave TEAD-YAP inh -50, FBW7 act 0, GPR151 activ -2 and MITF primary -2.
`O=C(Nc1ccc2oc(-c3ccncc3)nc2c1)c1cc([N+](=O)[O-])ccc1Br` gave TEAD-YAP inh 28, FBW7 act 0, GPR151 activ 0 and MITF primary -1.
COc1ccc(NC(=O)CN2Cc3ccccc3C2=O)cc1OC was read as TEAD-YAP inh -2, FBW7 act 0, GPR151 activ 1 and MITF primary 13.
COCCOCCCN1CCC2(CC1)NC(=O)Cc1ccccc12 was read as TEAD-YAP inh 7, FBW7 act 0, GPR151 activ -1 and MITF primary 12.
`CC(NC(=O)C1CCN(Cc2ccccc2O)CC1)c1ccccc1` (centres undefined) gave TEAD-YAP inh 2, FBW7 act 0, GPR151 activ 2 and MITF primary 19.
`Cc1ccc(CN2CCN(CC3CC4C=CC3C4)CC2)cc1` (centres undefined) gave TEAD-YAP inh 5, FBW7 act 0, GPR151 activ 0, MITF primary 74*, MITF confirm -6 and AS interf ctr -2.
Screening CS(=O)(=O)N1CCN=C1SCc1ccccc1F returned TEAD-YAP inh -11, FBW7 act 0, GPR151 activ 1, MITF primary 52*, MITF confirm 14 and AS interf ctr 8.
`CC(C)[C@@H]1NC(=O)[C@H]2CN(S(=O)(=O)c3cccc4ccccc34)CCN2C1=O` gave TEAD-YAP inh 0, FBW7 act 0, GPR151 activ 0 and MITF primary -23.
For CCN(CC)C(=O)C1CCCN(c2nc(NC3CC3)c3ncn(C4CCCCC4)c3n2)C1 (centres undefined) the results were TEAD-YAP inh 29, FBW7 act 0, GPR151 activ 2 and MITF primary -1.
Screening NCc1nc2ccc(Cc3ccc4nc(CN)[nH]c4c3)cc2[nH]1 returned TEAD-YAP inh -4, FBW7 act 0, GPR151 activ -1, MITF primary 105*, MITF confirm 84* and AS interf ctr 100*.
CCCS(=O)(=O)c1ncc(Cl)c(C(=O)Nc2ccc(CC)cc2)n1 was read as TEAD-YAP inh 27, FBW7 act 0, GPR151 activ 1 and MITF primary 5.
Screening CCc1ccc(N(CC(=O)N2CCC(C(N)=O)CC2)S(C)(=O)=O)cc1 returned TEAD-YAP inh 4, FBW7 act 0, GPR151 activ 0 and MITF primary 7.
For Cc1ccc(CN2CCC(C(=O)N3CCc4ccccc4C3)CC2)o1 the results were TEAD-YAP inh -7, FBW7 act 0, GPR151 activ 2, MITF primary 54*, MITF confirm 11 and AS interf ctr 17.
Screening C/C=C/c1ccc(OCCCCn2cncn2)c(OC)c1 returned TEAD-YAP inh 2, FBW7 act 0, GPR151 activ 2, MITF primary 55*, MITF confirm -10 and AS interf ctr -8.
